Results reported in PubChem BioAssay AID1159580 (chemical genetic matrix, 2015).
The campaign covered roughly 5,500 compounds. About 2,000 (36%) were called active. About 18% were inconclusive and are not listed. Rule as the data show it: active = normalized growth mostly below about 0.91 (no sharp cut-off); inconclusive = no clear call, values can overlap the other calls; inactive = mostly above about 0.92. This is one part of the list.

Assay: chemical genetic growth profiling, strain panel (AID 1159580);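 also: tested at 20 µM; growth read once vehicle control cultures reached saturation at 30 °C; 1 = growth at the plate median or of vehicle wells; lower values mean less growth of the strain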
Conditions: S. cerevisiae deletion strains, growth OD

Measured: normalized growth

N[C@H](CCC(=O)NCS(=O)(=O)O)C(=O)O
inactive: locus YAL013W, strain DEP1, hits give low values 1.01 | locus YAL040C, strain CLN3, hits give low values 0.996 | locus YCL061C, strain MRC1 (second series), hits give low values 1.01 | locus YDR150W, strain NUM1, hits give low values 1 | locus YDR363W, strain ESC2, hits give low values 1.02 | locus YER002W, strain NOP16, hits give low values 1.02 | locus YGR078C, strain PAC10, hits give low values 0.997 | locus YGR229C, strain SMI1, hits give low values 1.03 | locus YMR263W, strain SAP30, hits give low values 1.01 | locus YMR307W, strain GAS1, hits give low values 1 | locus YNL128W, strain TEP1, hits give low values 1 | locus YNL175C, strain NOP13, hits give low values 0.998 | locus YNL197C, strain WHI3, hits give low values 0.997 | locus YNL224C, strain SQS1, hits give low values 0.986 | locus YNL322C, strain KRE1, hits give low values 1.01 | locus YOR083W, strain WHI5 (second series), hits give low values 0.981 | locus YPL055C, strain LGE1, hits give low values 1.02 | locus YPL241C, strain CIN2, hits give low values 1
